Screens (PubChem BioAssay)
RE007 growth inh – qHTS Assay for Inhibitors of the HIV-1 protein Vpr. S. pombe RE007 Vpr strain, BacTiter-Glo ATP luminescence, 24 h. Potency, µM (titrated, usually from 92.2 µM), for the others: at the highest dose activity change, negative = less growth, actives largely listed as inhibitors. 360,000 tested, 0.21% active. AID 651644, 2012; active = well fitted falling curve with a large enough effect; inconclusive = small, poorly fitted or top-dose-only effect; inactive = no such curve, though single readings can be large or run the other way; note: % is set by controls: 0 for no effect and ±100 for the full control effect; nearly all actives have a fitted effect of over 50% in size
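Fission yeast RE007 carrying one integrated HIV-1 vpr copy, seeded at OD 0.01 in PMG+AL medium with 23 nL pinned compound. Grown 24 h at 30 degrees; viability read by BacTiter-Glo luminescence after 5 min.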
Pf growth 96h – Primary qHTS for delayed death inhibitors of the malarial parasite plastid, 96 hour incubation. P. falciparum luciferase reporter growth, 96 h. Potency, µM (doses to about 28.7 µM), for inactives: at the top dose activity change, negative = inhibition, most hits filed as inhibitors. 320,000 tested, 6.9% active. AID 504834, 2011; note: % is set by controls: 0 for no effect and ±100 for the full control effect
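96 h incubation, 37 C, 5% CO2, of luciferase-reporter P. falciparum-infected RBCs (2% hematocrit, 0.05% parasitemia final) with test compounds; endpoint luminescence.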
NS1 inh – qHTS Assay for Inhibitors of Influenza NS1 Protein Function. Potency, µM (doses to about 46.1 µM), inactives show top-dose activity, positive = more growth. 270,000 tested, 0.4% active; calls by dose curve; note: actives are rising curves; nearly all actives have a fitted effect of over 50% in size
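S. cerevisiae expressing influenza A NS1, grown in glucose, washed, then diluted 1:100 into pH 6.0 -URA galactose medium with 23 nl compound. Growth recovery read as OD600; NS1-free strain serves as control.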
Pf growth 48h – Primary qHTS for delayed death inhibitors of the malarial parasite plastid, 48 hour incubation; P. falciparum luciferase growth in erythrocytes, 48 h; Potency, µM (doses to about 28.7 µM), inactives show at the top dose activity change, negative = inhibition, hits mostly inhibitors; 310,000 tested, 5.9% active; AID 504832, 2011; note: % is set by controls: 0 for no effect and ±100 for the full control effect
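In quantitative HTS format, infected erythrocytes bearing luciferase-reporter parasites were treated for a single generation at 37 C. Luminescence after adding detection reagent served as the growth measure.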
SARS PLP yeast – qHTS of Yeast-based Assay for SARS-CoV PLP; S. cerevisiae expressing SARS-CoV PLpro, growth rescue; Potency, µM (doses to about 32.9 µM), for inactives: at the top dose activity, positive = growth rescue, actives largely listed as activators; 330,000 tested, 0.19% active; AID 485353, 2010; calls by dose curve; note: 0% is about no effect; nearly all actives have a fitted effect of over 55% in size
* marks the source's active call; other numbers are inactive results; ? = inconclusive; · = not tested or not shown. In the library only some 9.5% were active in any assay of this set; here they are far more common. Unless noted, calls come from the whole dose curve; as a rule, active = well fitted inhibition curve with a large enough effect; inconclusive = small, poorly fitted or top-dose-only effect, or another doubt; inactive = no such curve, though single readings can be large or run the other way. Potency is the fitted concentration of half-maximal effect.

SMILES	RE007 growth inh	Pf growth 96h	NS1 inh	Pf growth 48h	SARS PLP yeast
Cc1cc(C)c[n+](-c2[nH]c(=O)sc2/C=N/N=C(\[O-])c2cccnc2)c1	1%	3%	-12%	9%	-6%
Cc1cc(N2C(=O)CCC2=O)n(-c2ccccc2)n1	12%	10µM*	?	4%	-6%
Cc1ccc(Oc2c(C)nc(-c3ccccc3)[nH]c2=O)cc1	-7%	1.7µM*	-2%	1µM*	1%
O=C(CCCCCNC(=O)N1CCn2c1nc1ccccc12)NCc1ccccc1	4%	?	-17%	?	-3%
Cc1ccc(NC(=S)N2CCN(S(=O)(=O)c3ccccc3)CC2)cc1	-1%	?	3%	-1%	-2%
CC1=C(C(=O)OCc2ccccc2)C(c2ccc(-c3ccccc3)cc2)NC(=O)N1CCCCCC(=O)O (configuration not stated)	1%	?	?	-24%	-9%
CC(C)(C)c1cc(NCc2ccccn2)n2ncc(-c3ccc(Cl)cc3)c2n1	4%	?	1%	3.3µM*	0%
COCCCNC(=O)CCn1c(=O)c2ccccc2n(CC(=O)Nc2c(C)cccc2C)c1=O	-5%	9.3µM*	8%	8%	4%
O=C(NCC1CCN(Cc2ccccc2F)CC1)Nc1cccc(Br)c1	?	-1%	-1%	?	-1%
COc1ccc(CCNC(=O)COc2coc(CN3c4ccccc4CC3C)cc2=O)cc1OC (configuration not stated)	8%	?	·	9.3µM*	4%
CN(C)S(=O)(=O)Nc1ccc(Cc2ccncc2)cc1	-9%	·	·	·	·
COc1ccc(OC)c(-c2cc(C(=O)Nc3cc(C)n(Cc4ccc(Cl)cc4)n3)no2)c1	11%	0%	-39%	2.1µM*	-10%
COC(=O)[C@@]12CCCCN1[C@H](c1ccc(-c3ccc(OC)cc3)c(OC)c1)[C@@H]1C(=O)N(C)C(=O)[C@@H]12	9%	7.4µM*	·	9.3µM*	-5%
CCN1C[C@@H]2[C@@H]3C(=O)N(C)C(=O)[C@@H]3[C@](C)(C1=O)N2C(=O)c1ccc(C(F)(F)F)cc1	13%	·	·	·	·
CSC1CCCCC1(O)CSc1nc2c(cc1C#N)CCCC2 (configuration not stated)	7%	55%	2%	9.3µM*	4%
Cc1cc(C)cc(-n2nnc(C(=O)NCc3ccc(Cl)cc3)c2N)c1	-9%	-19%	0%	?	-3%
COc1ccccc1CNC(=O)c1cnccn1	-12%	-9%	12%	·	-6%
Cc1ccc(Cl)cc1N1CCN(C(=O)C2CCN(S(=O)(=O)c3c(C)nn(C)c3C)CC2)CC1	-14%	·	-56%	8.3µM*	6%
CC(Cn1cncn1)C(=O)N1CCN(S(=O)(=O)c2ccccc2)CC1 (configuration not stated)	-6%	18%	8%	-8%	-7%
COC(=O)c1ccccc1NS(=O)(=O)c1ccc(Cl)nc1	-6%	-5%	·	28%	8%
O=C(NCCCN1CCC(Cc2ccccc2)CC1)c1ccc2nc(N3CCOCC3)sc2c1	0%	?	-3%	10µM*	0%
O=C(CSCc1ccccc1)Nc1cc([N+](=O)[O-])ccc1F	-9%	5.2µM*	·	-16%	0%
CCN(CCNC(=O)c1ccc(C#N)cc1)c1cccc(C)c1	24%	?	7%	?	-2%
COCCN1C(=O)c2oc3ccccc3c(=O)c2C1c1ccc(O)c(OC)c1 (configuration not stated)	0%	-13%	5%	11%	-12%
O=C(Nc1cccc(Cl)c1)N1CCSc2cc(Cl)ccc21	-18%	13µM*	-57%	?	-16%
SMILES	RE007 growth inh	Pf growth 96h	NS1 inh	Pf growth 48h	SARS PLP yeast
CCC(C)(C)n1nnnc1C(c1cccs1)N1CC=C(c2ccc(F)cc2)CC1 (configuration not stated)	14%	?	-95%	7.4µM*	-12%
CCOC(=O)c1ccc(N2C(=O)CC(N3CCC(O)(c4ccc(Cl)cc4)CC3)C2=O)cc1 (configuration not stated)	?	0%	-41%	-14%	-36%
Cn1c(=O)c2[nH]c(COCc3nc4c([nH]3)c(=O)n(C)c(=O)n4C)nc2n(C)c1=O	·	·	0%	·	·
CCS(=O)(=O)c1ccc2oc(Nc3ccc(OC)cc3)nc2c1	-4%	69%	·	65%	-1%
CC1CCN(CCC(=O)Nc2ccc(Br)cc2)CC1	5%	·	7%	·	·
Cc1ccccc1Cn1nnc2c1C(=O)c1ccccc1C2=O	7%	·	·	·	·
